# According to PubChem BioAssay:
# The source made the active and inactive calls.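 The calls were made as follows: active = compounds killing one labelled cell type while sparing the other, by normalised counts and ratio limits, not self-fluorescent; inactive = the rest.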
# Assay: differential killing of epithelial or mesenchymal cells, primary screen, imaging, PC-3E GFP, TEM4-18 mCherry, co-culture (AID 1345086);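 also: cells exposed to compound for 72 h before imaging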;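 as to red/green cell ratio (normalised): normalised mesenchymal count divided by normalised epithelial count so high means epithelial killing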
# Settings: imaging cell counts, at 1 µM; for red/green cell ratio (normalised): actives lie on both sides, counts scaled to control wells, 1 = unselective
# [1] = measured here: epithelial PC-3E GFP cell survival
# [2] = measured here: mesenchymal TEM4-18 mCherry cell survival
Structure (SMILES),red/green cell ratio (normalised),normalised cell number [1],normalised cell number [2]
COc1cc(-c2coc3cc(O)c(OC)c(O)c3c2=O)cc(O)c1OC,0.95 (inactive),1.03,0.98
COc1c(N2CC[C@@H](CN)C2)c(F)cc2c(=O)c(C(=O)O)cn(CCc3ccccc3)c12,1.14 (inactive),0.87,1
CC12CCC3C(CC3(C)C)C3(C1)OC(=O)CC(C(=O)O)C3CC2 (configuration not stated),0.86 (inactive),1.03,0.88
C=C1OC(=O)[C@]2([C@H](C)C=CC(=O)[C@H]2O)[C@H]1O,1.05 (inactive),1.08,1.14
Cc1c(F)c(F)cc(C(=O)NC(=O)NC2CC2)c1F,1 (inactive),1.02,1.02
O=C(O)c1cn(C2CC2)c2cc(N3CCN(c4ccc(Cl)cc4Cl)CC3)c(F)cc2c1=O,0.98 (inactive),1,0.98
Oc1ccc2c(c1)OCC1(O)Cc3cc(O)c(O)cc3C21 (configuration not stated),1.17 (inactive),1.12,1.31
CC1(C)C[C@@H]2C(=O)CC[C@@H]3O[C@]3(C)CC[C@H]21,0.92 (inactive),0.93,0.85
CO[C@@]1(NC(=O)C2SC(=C(C(N)=O)C(=O)O)S2)C(=O)N2C(C(=O)O)=C(CSc3nnnn3C)CSC21 (some centres not stated),0.96 (inactive),1.21,1.17
CC[C@H](CCC(C)[C@H]1CCC2C3CCC4C[C@@H](O)CC[C@]4(C)C3CC[C@@]21C)C(C)C (some centres not stated),1.11 (inactive),0.91,1.01
CC1=C2[C@](C)(C=CC1=O)C[C@H](O)[C@H]1[C@H](C)C(=O)O[C@]21C,1.06 (inactive),1.09,1.15
O=C(C/C=C/c1ccc(O)c(O)c1)O[C@H](Cc1ccc(O)c(O)c1)C(=O)O,1.06 (inactive),1,1.06
OC[C@H]1O[C@H](Oc2cc(O)cc(/C=C/c3ccc(O)cc3)c2)[C@H](O)[C@@H](O)[C@@H]1O,0.79 (inactive),1.3,1.03
COC(=O)/C(=C1\OC(=O)C(c2ccccc2)=C1O)c1ccccc1,1.05 (inactive),1.05,1.11
CC1(C)C(C(=O)O)N2C(=O)C[C@H]2S1(=O)=O (some centres not stated),0.69 (inactive),1.22,0.84
CCC(C)[C@H]1O[C@]2(C=C[C@@H]1C)C[C@@H]1C[C@@H](C/C=C(\C)[C@@H](OC3C[C@H](OC)C(O[C@H]4C[C@H](OC)[C@@H](O)[C@H](C)O4)[C@H](C)O3)[C@@H](C)/C=C/C=C3\COC4[C@H](OC)C(C)=C[C@@H](C(=O)O1)[C@]34O)O2 (some centres not stated),0.83 (inactive),1.13,0.93
Cc1ccc(S[C@H]2OC3COC(c4ccccc4)OC3[C@@H]3OC(=O)N[C@H]23)cc1 (some centres not stated),1.55 (inactive),0.36,0.55
O=C[C@H](O)[C@@H](O)[C@H](O)CO,0.99 (inactive),0.97,0.97
C=C1C(=O)OC(C(=O)OC)C1(O)CCCCCCCCC (configuration not stated),1.05 (inactive),0.99,1.04
CC1CCCC(O)/C=C/C(O)C(=O)c2c(O)cc(O)cc2CC(=O)O1 (configuration not stated),1.11 (inactive),0.89,0.99
COc1cc(OC)c2c(c1C)C(C)(O)COC2=O (configuration not stated),0.9 (inactive),1.14,1.02
O=C1Cc2cc(O)ccc2O1,1.26 (inactive),0.91,1.14
COC(=O)c1cn(C2CC2)c2c(OC)c(F)c(F)c(N)c2c1=O,1.1 (inactive),0.97,1.07
COC(=O)[C@@]12Oc3ccc(-c4ccc5c(c4O)C(O)=C4C(=O)C[C@H](C)[C@H](O)[C@]4(C(=O)OC)O5)c(O)c3C(O)=C1C(=O)C[C@H](C)[C@@H]2O,1.15 (inactive),0.96,1.1
NC(CSCSCC(N)C(=O)O)C(=O)O (configuration not stated),1.19 (inactive),0.91,1.08
O=C(O)c1cn(C2CC2)c2cc(N3CCN(c4ncncn4)CC3)c(F)cc2c1=O,1.22 (inactive),0.88,1.08
CN(C(=O)Cc1ccccc1)C1C(O[C@@H]2OC(COS(=O)(=O)O)C(NC(=O)Cc3ccccc3)[C@H](OS(=O)(=O)O)[C@H]2OS(=O)(=O)O)OC2C[C@@H](NC(=O)Cc3ccccc3)[C@@H](OC3C(NC(=O)Cc4ccccc4)C[C@@H](NC(=O)Cc4ccccc4)[C@H](OS(=O)(=O)O)[C@H]3OS(=O)(=O)O)OC2C1OS(=O)(=O)O (some centres not stated),0.95 (inactive),1.04,0.99
CC(CC(=O)N1C(=O)OC[C@@H]1Cc1ccccc1)N1C(=S)OC[C@H]1c1ccccc1 (some centres not stated),0.87 (inactive),1.17,1.02
O=C1CC(c2ccc(O)cc2)Oc2ccccc21 (configuration not stated),1.07 (inactive),1.01,1.08
